Source: the supplement of paper PMC10037445
In all, about 2,900 compounds were measured (“NF-kB SEAP reporter activity, fold change vs agonist alone”: median about 0.99, highest 2% from about 2.6 on). For the sample, the highest values were picked, then their nearest neighbours and some compounds at random.

Assays:
RAW-Dual [1] = test: NF-kB SEAP reporter activity, fold change vs agonist alone; higher = enhanced NF-kB activity
How it was run: (§1)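 RAW-Dual macrophages were seeded in DMEM at 50,000 cells/well in 384-well plates, given 50 nL of library stock by pin tool, and given a PRR agonist 1 h later. Plates were held at 37 °C, 5% CO2 for 20 hours, after which supernatant was read for IRF by QuantiLuc luminescence and for NF-κB by QuantiBlue absorbance at 620 nm. Reporter activity is expressed as fold change over wells that received agonist alone. A well was called cytotoxic when IncuCyte confluency fell below 70% of agonist controls in both mask sets.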

RAW-Dual [2] = test: NF-kB SEAP reporter activity, fold change vs agonist alone; cytotoxicity flag (confluency mask): cytotoxic (confluency <70% of control); higher = enhanced NF-kB activity
How it was run: as §1

RAW-Dual [3] = test: NF-kB SEAP reporter activity, fold change vs agonist alone; cytotoxicity flag (confluency mask): not cytotoxic; higher = enhanced NF-kB activity
How it was run: as §1

[4] = library stock concentration (final ~1000-fold dilution): 10 mM, cytotoxicity flag (confluency mask): cytotoxic (confluency <70% of control), agonist: Imiquimod (TLR7) […]
[5] = library stock concentration (final ~1000-fold dilution): 10 mM, cytotoxicity flag (confluency mask): cytotoxic (confluency <70% of control), agonist: MPLA (TLR4) […]
[6] = agonist: ODN 1826 (TLR9) 0.5 ug/mL
[7] = agonist: Pam2CSK4 (TLR2/6) 0.1 ug/mL
[8] = agonist: Pam3CSK4 (TLR2/1) 0.1 ug/mL

Compound: CC/C(=C(\c1ccc(O)cc1)c1ccc(OCCNC)cc1)c1ccccc1.Cl
- NF-kB SEAP reporter activity (RAW-Dual [1]; [4]): 0.387
- NF-kB SEAP reporter activity (RAW-Dual [1]; [5]): 0.632

Compound: CC/C(=C(\c1ccc(O)cc1)c1ccc(OCCNC)cc1)c1ccccc1.Cl (library stock concentration (final ~1000-fold dilution): 10 mM)
- NF-kB SEAP reporter activity (RAW-Dual [2]; agonist: LPS (TLR4) 0.1 ug/mL): 0.354
- NF-kB SEAP reporter activity (RAW-Dual [2]; [6]): 0.211
- NF-kB SEAP reporter activity (RAW-Dual [2]; [7]): 0.157
- NF-kB SEAP reporter activity (RAW-Dual [2]; [8]): 0.135

Compound: O=C(c1ccc(Oc2ccccc2)cc1Cl)c1c[nH]c2ncnc(NC3CCC(CO)OC3)c12 (stereo unspecified) (library stock concentration (final ~1000-fold dilution): 10 mM)
- NF-kB SEAP reporter activity (RAW-Dual [2]; agonist: LPS (TLR4) 0.1 ug/mL): 0.431
- NF-kB SEAP reporter activity (RAW-Dual [2]; [6]): 0.161
- NF-kB SEAP reporter activity (RAW-Dual [2]; [7]): 0.293
- NF-kB SEAP reporter activity (RAW-Dual [2]; [8]): 0.129

Compound: O=C(c1ccc(Oc2ccccc2)cc1Cl)c1c[nH]c2ncnc(NC3CCC(CO)OC3)c12 (stereo unspecified)
- NF-kB SEAP reporter activity (RAW-Dual [1]; [4]): 0.133
- NF-kB SEAP reporter activity (RAW-Dual [1]; [5]): 0.252

Compound: Cc1cc(N2CC(C)NC(C)C2)ncc1-c1ccc(-c2nc3c(ccn3C)c(=O)[nH]2)cc1 (stereo unspecified) (library stock concentration (final ~1000-fold dilution): 10 mM)
- NF-kB SEAP reporter activity (RAW-Dual [3]; agonist: LPS (TLR4) 0.1 ug/mL): 2.18
- NF-kB SEAP reporter activity (RAW-Dual [3]; [6]): 0.278
- NF-kB SEAP reporter activity (RAW-Dual [3]; [7]): 1.38
- NF-kB SEAP reporter activity (RAW-Dual [3]; [8]): 1.63

Compound: Cc1cc(N2CC(C)NC(C)C2)ncc1-c1ccc(-c2nc3c(ccn3C)c(=O)[nH]2)cc1 (stereo unspecified)
- NF-kB SEAP reporter activity (RAW-Dual [1]; library stock concentration (final ~1000-fold dilution): 10 mM, cytotoxicity flag (confluency mask): not cytotoxic, agonist: Imiquimod (TLR7) […]): 1.14
- NF-kB SEAP reporter activity (RAW-Dual [1]; library stock concentration (final ~1000-fold dilution): 10 mM, cytotoxicity flag (confluency mask): not cytotoxic, agonist: MPLA (TLR4) […]): 2.01

Compound: CCC(=O)N1CCN(c2ccc(-n3c(=O)ccc4cnc5ccc(-c6cnc7ccccc7c6)cc5c43)cc2C(F)(F)F)CC1 (library stock concentration (final ~1000-fold dilution): 2 mM)
- NF-kB SEAP reporter activity (RAW-Dual [3]; agonist: LPS (TLR4) 0.1 ug/mL): 1.55
- NF-kB SEAP reporter activity (RAW-Dual [3]; [6]): 1.02
- NF-kB SEAP reporter activity (RAW-Dual [3]; [7]): 0.421
- NF-kB SEAP reporter activity (RAW-Dual [3]; [8]): 0.629

Compound: Nc1ccc(-c2ccc3ncc4ccc(=O)n(-c5cccc(C(F)(F)F)c5)c4c3c2)cn1 (library stock concentration (final ~1000-fold dilution): 10 mM)
- NF-kB SEAP reporter activity (RAW-Dual [2]; agonist: LPS (TLR4) 0.1 ug/mL): 5.68
- NF-kB SEAP reporter activity (RAW-Dual [2]; [6]): 2.16
- NF-kB SEAP reporter activity (RAW-Dual [2]; [7]): 1.77
- NF-kB SEAP reporter activity (RAW-Dual [2]; [8]): 3.14

Compound: CCC(=O)N1CCN(c2ccc(-n3c(=O)ccc4cnc5ccc(-c6cnc7ccccc7c6)cc5c43)cc2C(F)(F)F)CC1
- NF-kB SEAP reporter activity (RAW-Dual [1]; library stock concentration (final ~1000-fold dilution): 2 mM, cytotoxicity flag (confluency mask): not cytotoxic, agonist: Imiquimod (TLR7) […]): 0.44
- NF-kB SEAP reporter activity (RAW-Dual [1]; library stock concentration (final ~1000-fold dilution): 2 mM, cytotoxicity flag (confluency mask): not cytotoxic, agonist: MPLA (TLR4) […]): 1.51

Compound: Nc1ccc(-c2ccc3ncc4ccc(=O)n(-c5cccc(C(F)(F)F)c5)c4c3c2)cn1
- NF-kB SEAP reporter activity (RAW-Dual [1]; [4]): 2.12
- NF-kB SEAP reporter activity (RAW-Dual [1]; [5]): 2.7

Compound: COc1ccc(-c2ccc3ncc4c(c3c2)n(-c2ccc(N3CCNCC3)c(C(F)(F)F)c2)c(=O)n4C)cn1.O=C(O)/C=C\C(=O)O (library stock concentration (final ~1000-fold dilution): 10 mM)
- NF-kB SEAP reporter activity (RAW-Dual [2]; agonist: LPS (TLR4) 0.1 ug/mL): 0.236
- NF-kB SEAP reporter activity (RAW-Dual [2]; [6]): 0.205
- NF-kB SEAP reporter activity (RAW-Dual [2]; [7]): 0.085
- NF-kB SEAP reporter activity (RAW-Dual [2]; [8]): 0.217

Compound: COc1ccc(-c2ccc3ncc4c(c3c2)n(-c2ccc(N3CCNCC3)c(C(F)(F)F)c2)c(=O)n4C)cn1.O=C(O)/C=C\C(=O)O
- NF-kB SEAP reporter activity (RAW-Dual [1]; [4]): 0.273
- NF-kB SEAP reporter activity (RAW-Dual [1]; [5]): 0.298
